Source: PubChem (National Center for Advancing Translational Sciences (NCATS))
Pol eta inh-1: blocks human DNA polymerase eta activity; Q9Y253; recombinant Pol eta, fluorescent DNA replication assay; Potency, µM (highest dose often 114 µM), without a hit: top-dose activity change, negative = inhibition, hits mostly inhibitors; 390,000 compounds, 1.2% hits; also: potency is read from the fitted curve at half-maximal effect; % is scaled to controls: 0 for no effect and ±100 for the full control effect
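Pol eta at 10 nM preincubated with compounds 15 min at room temperature; reaction started with fluorescent substrate (50 nM final) and read kinetically at 0 and 10 min.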
POLB inh: DNA polymerase beta (human) inhibition | Potency, µM (highest dose often 114 µM), for inactives: at the top dose activity change, negative = inhibition, most hits filed as inhibitors | 340,000 compounds, 1.3% hits | Pol beta primer extension/strand displacement, fluorescence kinetic | AID 485314 | P06746; also: potency is read from the fitted curve at half-maximal effect; % is scaled to controls: 0 for no effect and ±100 for the full control effect
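Pol beta (10 nM) and compounds were preincubated 15 min at room temperature, then 50 nM substrate (final) started primer extension/strand displacement. Reads were taken at 0 and 10 min; concentration-response data were fitted to a four-parameter Hill equation.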
POLI inh: blocks human DNA polymerase iota activity; AID 588590; Q9UNA4; Pol iota fluorescent replication assay, 10 min; Potency, µM (highest dose often 115 µM), for inactives: top-dose activity, negative = inhibition, usual class: inhibitors; 390,000 compounds, 1% hits; also: potency is read from the fitted curve at half-maximal effect
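Pol iota at 10 nM preincubated 15 min with compounds at room temperature; reaction started with fluorescent substrate, 50 nM final. Fluorescence read kinetically at 0 and 10 min; buffer-only wells as negative control.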
WRN helicase inh: WRN helicase (human) inhibition; WRN helicase unwinding, fluorescent forked duplex, kinetic; Potency, µM (titrated, usually from 114 µM), for inactives: top-dose activity change, negative = inhibition, hits mostly inhibitors; 360,000 compounds, 0.46% hits; AID 651768; also: potency is read from the fitted curve at half-maximal effect; % is scaled to controls: 0 for no effect and ±100 for the full control effect; nearly all actives have a fitted effect of over 55% in size
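Primary qHTS, 1536-well format. 20 nM WRN + compound, 15 min RT; start with 100 nM forked fluorophore/quencher duplex, 2 mM ATP (final); kinetic read ex 525/em 598 nm.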
PI5P4Ka inh: blocks human PI5P4K alpha kinase activity. P48426. PI5P4Kalpha enzyme, ADP-Glo luminescence, 60 min; stronger effect = lower value. max response, %. 330,000 compounds, 1.2% hits; active = max response of -50% or lower; inconclusive = between -30% and -50%; inactive = -30% or higher; also: value at the top dose of about 77 µM; % is scaled to controls: 0 for no effect and ±100 for the full control effect
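Enzyme plus substrate dispensed, test compounds pinned in, then ATP (5 microM final) added. After 60 min at RT, ADP-Glo reagent 1 for 45 min and reagent 2 for 30 min preceded luminescence imaging.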
Pol kappa inh-1: DNA polymerase kappa (human) inhibition | purified Pol kappa, fluorescent DNA synthesis assay, 10 min | Potency, µM (series often up to 107 µM), for inactives: at the highest dose activity, negative = inhibition, actives largely listed as inhibitors | 400,000 compounds, 0.53% hits | AID 588579; also: potency is read from the fitted curve at half-maximal effect; % is scaled to controls: 0 for no effect and ±100 for the full control effect
Target sequence (Q9UBT6 whole entry, looked up): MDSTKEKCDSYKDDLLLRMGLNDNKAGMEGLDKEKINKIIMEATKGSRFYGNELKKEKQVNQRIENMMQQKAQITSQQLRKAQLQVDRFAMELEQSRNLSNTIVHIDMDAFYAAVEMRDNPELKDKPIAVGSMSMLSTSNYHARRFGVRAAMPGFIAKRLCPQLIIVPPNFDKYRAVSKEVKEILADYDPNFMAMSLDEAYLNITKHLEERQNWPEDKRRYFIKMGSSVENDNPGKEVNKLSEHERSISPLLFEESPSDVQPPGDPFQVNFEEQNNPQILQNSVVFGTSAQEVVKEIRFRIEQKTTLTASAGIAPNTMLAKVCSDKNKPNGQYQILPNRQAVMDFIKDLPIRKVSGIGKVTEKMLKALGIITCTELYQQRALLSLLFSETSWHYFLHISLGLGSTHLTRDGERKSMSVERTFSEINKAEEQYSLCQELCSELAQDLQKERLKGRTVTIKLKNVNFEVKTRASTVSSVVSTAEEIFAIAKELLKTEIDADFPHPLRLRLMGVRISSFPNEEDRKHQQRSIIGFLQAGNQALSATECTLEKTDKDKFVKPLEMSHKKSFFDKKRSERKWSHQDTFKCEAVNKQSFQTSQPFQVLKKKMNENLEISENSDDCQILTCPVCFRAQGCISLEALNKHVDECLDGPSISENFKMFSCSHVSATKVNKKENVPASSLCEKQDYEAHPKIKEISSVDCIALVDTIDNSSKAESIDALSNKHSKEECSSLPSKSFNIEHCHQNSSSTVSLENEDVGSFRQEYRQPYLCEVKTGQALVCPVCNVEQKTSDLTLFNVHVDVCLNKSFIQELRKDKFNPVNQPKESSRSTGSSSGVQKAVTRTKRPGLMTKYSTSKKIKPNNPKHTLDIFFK
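Pol kappa 10 nM + cpd, 15 min RT; start w/ substrate 50 nM final; fluorescence kinetic read, 0 and 10 min. Neg ctrl: buffer, no enzyme.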
GALK confirm: confirmation of human galactokinase (GALK) inhibitors; shares compounds with Pol eta inh-1; purified GALK, Kinase-Glo ATP depletion luminescence; Potency, µM (titrated, usually from 115 µM), inactives show at the highest dose activity, negative = inhibition, most hits filed as inhibitors; 150 compounds, 70% hits
Redox cycling: redox cycling activity in phenol red-HRP assay | 150 compounds, 40% hits | Phenol red-HRP H2O2 redox cycling, absorbance 600 nm | shares compounds with Pol eta inh-1 | Potency, µM (top dose mostly 115 µM), inactives show at the highest dose activity change, negative = H2O2 signal, hits mostly inhibitors
HEK293 tox: reduces HEK-293 cell viability in GALK counter-screen. 170 compounds, 10% hits. HEK-293 viability, ATP luminescence (CellTiter-Glo), 24/48 h. Potency, µM (highest dose often 46.1 µM), without a hit: at the top dose activity change, negative = cytotoxicity, hits mostly inhibitors. shares compounds with Pol eta inh-1; also: potency is read from the fitted curve at half-maximal effect; % is scaled to controls: 0 for no effect and ±100 for the full control effect
Pol kappa inh-2: confirmation of human DNA polymerase kappa inhibitors; shares compounds with Pol eta inh-1; purified Pol-kappa, fluorescent strand-displacement substrate; Potency, µM, hits mostly inhibitors; 920 compounds, 76% hits; AID 720501; also: potency is read from the fitted curve at half-maximal effect
Pol eta inh-2: Pol eta (human) inhibition, cherry-pick confirmation; 2,600 compounds, 64% hits; Potency, µM, hits mostly inhibitors; shares compounds with Pol eta inh-1; Pol eta primer extension, TAMRA/BHQ fluorescence, 10 min; also: potency is read from the fitted curve at half-maximal effect
Active calls of the source: *; ? = inconclusive; . = not tested or not shown; [ ] = dose if it differs, or a comment. This is a sample that favours compounds with a hit; in the whole collection about 2.8% have one here. Unless noted, calls follow the shape of the dose curve; as a rule, active = well fitted curve in the direction sought with a large enough effect; inconclusive = small, poorly fitted or top-dose-only effect, or another doubt; inactive = no such curve, though single readings can be large; an effect the other way counts as inactive or inconclusive.

SMILES	Pol eta inh-1	POLB inh	POLI inh	WRN helicase inh	PI5P4Ka inh	Pol kappa inh-1	Pol eta inh-2	others
CC(=O)C1CCC2C3CC(C)=C4CC(O)CCC4(C)C3CCC12C (stereo unspecified)	-7.9%	.	-25.8%	1.3%	16.1	-8.5%	.
NC(=O)c1ccc(N=Nc2c(O)c3ccccc3[nH]c2=O)cc1	.	33.0%	.	.	.	.	.
Cc1ccc(S(=O)(=O)Oc2ccc(/C=C3/C(=N)N4C(=NC3=O)SN=C4S(C)(=O)=O)cc2)cc1	28.2µM*	1.0%	?	?	-58.8*	-27.5%	67.5*	GALK confirm=29.8µM*;Redox cycling=-0.5%;HEK293 tox=-0.3%
Cc1oc(C(=O)O)cc1CSCc1ccoc1C(=O)O	3.16µM*	-16.0%	?	-25.3%[57.1 µM]	-16.3	?	30.1*
O=C(CCS(=O)(=O)c1cc(Br)cc2c1N(C(=O)C1CC1)CC2)N1CCN(c2ccccn2)CC1	-7.2%	-4.9%	14.5%	-9.8%	3.1	11.8%	.
CS(=O)(=O)N1CC(C(=O)O)Oc2ccc(CC(=O)O)cc21 (stereo unspecified)	17.8µM*	?	?	3.9%	-2.0	-34.4%	30.1*
O=C(O)C1Cc2ccccc2CN1C(=O)COc1ccc(Cl)cc1Cl (stereo unspecified)	25.1µM*	?	12.0%	-7.2%[11.6 µM]	3.0	-42.0%	?
Cc1cc(CN(C)C(=O)c2ccc3nc(Cc4ccccc4F)oc3c2)on1	8.6%	27.3%	-0.9%	2.2%	9.1	-8.4%	.
CC(C)C(NC(=O)C12CC3CC(CC(C3)C1)C2)C(=O)N/N=C/C1=C(N2CCOCC2)C(=C\c2cccc([N+](=O)[O-])c2)/CC1 (stereo unspecified)	-11.9%	-22.5%	20.6%	9.1%	2.9	-2.5%	.
COCc1cc(C)n(CC(=O)N/N=C/c2ccc(-c3ccc(Cl)c(C(=O)O)c3)o2)c(=O)c1C#N	10µM*	20µM*	22.4µM*	?	?	?	42.6*
Cn1c(=O)c(Nc2ccc(O)cc2)c2c3c(cccc31)C(=O)c1ccccc1-2	14.1µM*	31.6µM*	15.8µM*	?	?	?	?
COc1cccc(-c2coc3c(C)c4oc(=O)c(CCC(=O)O)c(C)c4cc23)c1	50.1µM*	?	?	?	0.5	-37.6%	47.8*
CC(=O)Nc1scc(C)c1-c1nc2ccccc2s1	-23.2%	?	53.3%	-8.1%	8.6	-1.0%	.
O=C1NC(=S)S/C1=C\c1cc(Cl)cc(Cl)c1O	35.5µM*	.	31.6µM*	35.5µM*	-58.1*	?	.	Pol kappa inh-2=23.8*
Cn1cccc1/C=C1\SC(=Nc2ccc(O)cc2)NC1=O	-0.9%	?	-8.5%	-9.8%	-29.6	-4.5%	.
Cc1onc(-c2ccccc2Cl)c1C(=O)N1CCN(c2ccc(F)cc2)CC1	-14.6%	-24.3%	3.3%	9.8%	-2.4	-9.4%	.
O=S(=O)(c1ccc(F)cc1)N1CCN(c2ccc(-c3ccccc3)nn2)CC1	?	-0.9%	94.4%	3.2%[57.1 µM]	3.7	-4.9%	.
CC(OC(=O)c1ccc(S(=O)(=O)NCc2ccco2)cc1)C(=O)Nc1ccc(Cl)cn1 (stereo unspecified)	?	?	?	-34.2%	?	-19.4%	67.5*
CCn1c(SCC(=O)c2ccc(O)c(O)c2)nnc1-c1ccc(C)cc1	10µM*	-45.9%	-51.3%	12.6µM*	?	28.2µM*	60.1*	Pol kappa inh-2=?
COc1ccc(CCNC(=O)c2cc(=O)c3cc(C)ccc3o2)cc1OC	-8.3%	0.9%	-13.7%	1.3%	-1.3	11.9%	.
O=C(O)CCc1ccc(S(=O)(=O)Nc2cc(C(F)(F)F)ccc2N2CCCC2)cc1	22.4µM*	.	25.1µM*	?	?	?	60.1*	Pol kappa inh-2=?
CC(=O)Nc1ccc(NC(=S)NC(=O)/C=C/c2ccco2)cc1	28.2µM*	-2.8%	?	?	-63.8*	44.7µM*	60.1*
COC(=O)C1C2C=CC3(CN(c4cccc(C)c4)C(=O)C13)O2 (stereo unspecified)	35.5µM*	-27.7%	?	?	-16.2	-25.0%	?
COc1ccccc1OCC(=O)Nc1sc2c(c1C(N)=O)CCC2	?	.	?	-11.5%[11.6 µM]	?	?	.
Cc1ccc2nc(Cl)c(/C=N/Nc3ccc(C(=O)O)cc3)cc2c1	22.4µM*	-21.0%	-37.3%	-32.0%	-16.4	?	26.9*
SMILES	Pol eta inh-1	POLB inh	POLI inh	WRN helicase inh	PI5P4Ka inh	Pol kappa inh-1	Pol eta inh-2	others
COc1cc(/C=C2\SC(=O)NC2=O)ccc1Oc1ccc([N+](=O)[O-])cc1[N+](=O)[O-]	50.1µM*	89.1µM*	?	-35.1%	2.9	?	?
O=C(COC(=O)C1CCCC1)Nc1ncc(Cl)cc1Cl	15.8µM*	.	?	-34.1%	?	?	?
CC(C)(C)c1ccc(S(=O)(=O)N2CCC(Oc3ccc(-n4cnnn4)cc3)CC2)cc1	-7.6%	22.1%	20.1%	.	.	1.7%	.
CC1CCCCC1NC(=O)CSc1ccsc1[N+](=O)[O-] (stereo unspecified)	-17.4%	-12.0%	6.4%	-17.4%	-2.5	-2.6%	.
O=c1c2ccccc2nc2sc(Nc3cccc(Cl)c3)nn12	-0.1%	.	10.8%	.	.	-3.1%	.
C/C(=N\NC(=O)Cc1cccn1C)c1ccc2ccccc2c1	-4.6%	19.0%	7.0%	-11.9%	-20.5	-10.2%	.
COc1ccc(NC(=O)C(CC(C)C)NC(=O)C2CCCCC2)cc1 (stereo unspecified)	-15.5%	14.2%	11.5%	.	.	-16.0%	.
COc1cccc(-n2c(C)cc(/C=C3/C(=N)N4C(=NC3=O)SN=C4S(C)(=O)=O)c2C)c1	17.8µM*	4.5%	?	-18.0%[57.1 µM]	-63.3*	-25.7%	?
O=C(O)/C=C/c1cn(-c2ccccc2)nc1-c1ccc(-c2ccc([N+](=O)[O-])cc2)o1	31.6µM*	28.2µM*	?	50.1µM*	-60.5*	-24.2%	84.9*
